Bioassay records from PubChem BioAssay.
Lamin A splicing: changes lamin A minigene splicing in HeLa cells; HeLa LMNA splicing GFP/RFP minigene ratio, 48 h; Potency, µM (top dose mostly 46.1 µM), without a hit: at the highest dose ratio change, negative = inhibition, actives largely listed as inhibitors; 200,000 compounds, 0.01% hits; AID 1487; active means well fitted inhibition curve with a large enough effect in the signal ratio, with a control signal flat, not every such curve was filed as active; inconclusive means small, poorly fitted or top-dose-only effect, or effect the other way, or a change in a side signal; the % refers to the signal ratio
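Read-out is the ratio of GFP to DsRed2 object intensity, acquired by 488 nm laser-scanning cytometry on HeLa lamin A-EGFP minigene reporter cells. Compound incubation 48 hrs at 37 °C in Opti-MEM with 2% FBS; DMSO 0.5% final.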
ALDH1A1 inh: blocks purified human ALDH1A1 activity. P00352. Purified ALDH1A1, NADH fluorescence, propionaldehyde substrate. Potency, µM (highest dose often 75.3 µM), inactives show at the highest dose activity, negative = inhibition, actives largely listed as inhibitors. 220,000 compounds, 7.3% hits. AID 1030;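 further: plate controls were no enzyme wells and a reference inhibitor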
HPGD inh: HPGD (human) dehydrogenase inhibition; P15428; purified HPGD, NADH fluorescence kinetic, PGE2 substrate; Potency, µM, without a hit: at the highest dose activity change, negative = inhibition, hits mostly inhibitors; 150,000 compounds, 4.3% hits; AID 894
Target sequence (P15428 whole entry, looked up): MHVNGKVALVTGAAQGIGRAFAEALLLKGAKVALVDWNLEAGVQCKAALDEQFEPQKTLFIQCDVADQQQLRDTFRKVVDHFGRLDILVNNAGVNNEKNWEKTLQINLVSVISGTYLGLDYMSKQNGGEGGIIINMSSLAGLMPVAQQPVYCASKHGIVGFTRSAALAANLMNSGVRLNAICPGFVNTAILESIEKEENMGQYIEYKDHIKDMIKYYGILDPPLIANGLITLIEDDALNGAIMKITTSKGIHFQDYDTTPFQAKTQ
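NADH formation kinetics: reaction with 30 uM PGE2 and 1 mM NAD+ (final), 20 nM enzyme, Tris-HCl pH 8 with Tween 20, after 15 min compound preincubation at room temperature. Fluorescence change, last versus first of five reads.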
KinaseGlo FLuc: counter-screen: inhibitors of Kinase-Glo firefly luciferase; Q27757; Potency, µM (highest dose often 38.3 µM), without a hit: at the highest dose activity change, negative = inhibition, actives largely listed as inhibitors; 200,000 compounds, 0.28% hits; Kinase-Glo luciferase, ATP luminescence, 8 min; AID 1379; active means well fitted curve in the direction sought with a large enough effect; inconclusive means small, poorly fitted or top-dose-only effect, or another doubt; inactive means no such curve, though single readings can be large; an effect the other way counts as inactive or inconclusive; further: nearly all actives have a fitted effect of over 60% in size
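Luminescence was the read-out, taken after 8-minute incubation at ambient temperature. Luciferase turned over luciferin with 10 uM ATP in imidazole pH 7.2 buffer containing KCl, MgCl2, Tween 20 and BSA.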
IMPase Li cell: cell-permeable IMPase inhibitors with lithium potentiation; 210,000 compounds, 0.35% hits; Potency, µM (titrated, usually from 59.4 µM), for the others: at the highest dose activity, negative = IMPase inhibition, most hits filed as inhibitors; CHO-M1 cells, IP1 TR-FRET (IP-One), carbachol + lithium; active means well fitted curve in the direction sought with a large enough effect; inconclusive means small, poorly fitted or top-dose-only effect, or another doubt; inactive means no such curve, though single readings can be large; an effect the other way counts as inactive or inconclusive;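 further: IP1 builds up when IMPase is blocked and the TR-FRET signal falls; plate controls were basal vehicle for no effect and high inhibitor control for full effect; nearly all actives have a fitted effect of over 50% in size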
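Steps: plate 2000 CHO-M1 cells per well and culture 16–30 h; add compound and lithium; incubate 30 min, 37C; add d2-IP1 tracer and Eu cryptate anti-IP1 antibody in lysis buffer; read after 10 min at room temperature.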
Starred values were filed as active, the others as inactive; ? = inconclusive; . = not tested or not shown; [ ] = dose if it differs, or a comment. Shown are actives, neighbours in structure and some others; about 9% of the full set was active somewhere. Unless noted, the call rests on the fitted dose curve; in most records, active means well fitted inhibition curve with a large enough effect (not every such curve was filed as active); inconclusive means small, poorly fitted or top-dose-only effect, or another doubt; inactive means no such curve, though single readings can be large or run the other way. Unless noted, on the % scale 0 is the no-effect control and ±100 the full control effect; potency means the concentration at half of the fitted maximal effect.

SMILES	Lamin A splicing	ALDH1A1 inh	HPGD inh	KinaseGlo FLuc	IMPase Li cell
CCn1c(CC(=O)Nc2ccc(C)cc2)n[nH]c1=S	.	8%	.	2%	2%
Cc1oc2c(O)c(O)ccc2c(=O)c1-c1cnn(-c2ccccc2)c1	15%	28µM*	18µM*	-4%	37%[38.3 µM]
COC(=O)[C@@H]1C[C@H]1[C@@H](NC(=O)c1cc(C)nn1C)c1ccccc1	.	?	-13%	-3%	3%
O=C(N=C1SCC(=O)N1c1ccccc1)c1ccco1	4%	-6%	-8%	-4%	21%[38.3 µM]
Cc1cc(N2C(=O)C(O)=C(C(=O)c3ccco3)C2c2cccnc2)no1 (stereo not drawn)	3%	-5%	0%	-2%	?
CCN(CC)S(=O)(=O)c1ccc(-c2csc(C)n2)cc1	.	25µM*	.	.	.
COc1ccccc1-c1ccc(NC2CCCCC2)nn1	-15%	-5%	7.1µM*	-3%	13%
N/C(Cc1cccc2ccccc12)=N\OC(=O)Cc1cccs1	?	?	28µM*	-9%	29%
CCN(CC)S(=O)(=O)c1ccc(Oc2cccc(C(C)=O)c2)nc1	?	14µM*	-14%	0%	11%[38.3 µM]
COC(=O)c1ccc(N2CCS(=O)(=O)CC2)cc1	31%[46 µM]	?	.	-2%	0%
O=C1C2Cc3c([nH]c4ccccc34)C(c3ccccc3)N2C(=O)C2Cc3c([nH]c4ccccc34)C(c3ccccc3)N12 (stereo not drawn)	.	4%[13.5 µM]	.	.	.
O=C(CSc1nnc(C2CC2)n1Cc1ccccc1)c1ccc(S(=O)(=O)N2CCOCC2)cc1	1%	11µM*	-22%	7%	17%[38.3 µM]
CCOc1ccc(/C(O)=C2/C(=O)C(=O)N(CCOCCO)C2c2ccc(F)cc2)cc1 (stereo not drawn)	8%	-10%	-12%	1%	11µM*
O=C(Nc1ccccc1-c1ccccc1)c1cccc([N+](=O)[O-])c1	26%	7.9µM*	-5%	0%	25%[38.3 µM]
COC(=O)c1ccc2c(c1)NC(=O)CS2	?	?	.	-1%	-2%
COc1ccc(C(=O)n2nc(-c3ccco3)nc2SC)cc1OC	-6%	28µM*	?	-1%	25%[38.3 µM]
Cn1cc(Cl)c(C(=O)NC(=S)Nc2sc3c(c2C#N)CCCCC3)n1	-17%	?	10µM*	5%	-7%
CC(/C=C/c1ccc(O)cc1)=N/O	?	-9%	-19%	-10%	-1%
O=C(CN1N=C(c2ccccc2)CCC1=O)NCc1ccc(F)cc1Cl	-11%[46 µM]	.	.	.	.
O=[N+]([O-])c1ccc(N2CCN(CCOCCO)CC2)c([N+](=O)[O-])c1	-18%[46 µM]	?	.	-2%	-1%
COC(=O)[C@@H](NC(=O)N1CCc2nc(-c3ccccc3)c3c(c2C1)CO[C@@H](C)C3)C(C)C	6%[9.22 µM]	0%[13.5 µM]	-13%	-13%[7.66 µM]	-6%
O=C(CC1S/C(=N\S(=O)(=O)c2ccccc2)N(c2ccccc2)C1=O)Nc1ccc(F)cc1 (stereo not drawn)	-16%	25µM*	-9%	-4%	2%
CCCN(Cc1ccccc1)C(=S)Nc1ccc(SC(F)F)cc1	.	3%	.	1%	15%
Cc1cc(N=Cc2c(O)ccc3cc(Br)ccc23)no1	?	1.8µM*	10µM*	-4%	?
COc1ccc(C(=O)Nc2nc(-c3ccc(Br)cc3)ns2)cc1	-4%[46 µM]	.	.	.	.
SMILES	Lamin A splicing	ALDH1A1 inh	HPGD inh	KinaseGlo FLuc	IMPase Li cell
CCOc1ccc(S(=O)(=O)Nc2cc(S(=O)(=O)N(CC)CC)ccc2N2CCCC2)cc1	17%	0.79µM*	-11%	-2%	6%
CC(=O)c1ccc(NC(=O)CSCC(=O)Nc2ccc3ccccc3c2)cc1	-2%	?	-12%	-4%	27%[38.3 µM]
Cn1cc(-c2nnnn2-c2ccccc2)c(=O)c2ccccc21	8%	7.1µM*	-12%	-1%	13%[38.3 µM]
CCOC(=O)c1cnc2c(C)c(C)ccc2c1Nc1ccc(S(=O)(=O)Nc2ncccn2)cc1	?	3%	-25%	5%	-25%
CS(=O)(=O)Nc1ccc(C(=O)Nc2ccc(S(=O)(=O)N3CCCC3)cc2)cc1	-15%[9.22 µM]	25µM*	.	-1%	6%
Oc1ccccc1C(Sc1nc2ccccc2s1)Sc1nc2ccccc2s1	.	0.71µM*	4µM*	-4%[7.66 µM]	-7%
S=C(NCc1ccccc1)NNc1nc2ccccc2[nH]1	-23%[46 µM]	1.3µM*	.	0%	2%
CCOC(=O)Nc1sc(=S)n(C)c1C	-2%	19µM*	25µM*	-4%	9%
CC(C)c1ccc(OCC(=O)NC(=S)Nc2ccc3c4c(cccc24)CC3)cc1	7%	?	-13%	7%	13µM*
Cc1c(C(=O)N2CCc3ccccc3C2)sc2nc(-c3ccccc3)cn12	?	?	7.1µM*	-3%	33%[38.3 µM]
O=[N+]([O-])c1cccnc1NCc1cccs1	.	11%	.	0%	-5%
COCc1cc(C)nc(SCC[N+](C)(C)CC(=O)Nc2cccc(C(F)(F)F)c2)c1C#N	.	11µM*	.	0%	36%
CS(=O)(=O)N1CCC(C(=O)N2CCN(Cc3ccccc3)CC2)CC1	.	?	.	1%	4%
CCOc1cc(NC(=S)NCCCN2CCOCC2)c(OCC)cc1NC(=O)c1ccc(C)cc1	.	?	.	-5%	-2%
O=c1[nH]c(SCc2nc3ccccc3n2Cc2ccccc2)nc2ccccc12	25%	?	?	-1%	7.9µM*
CC1(C)CC(=O)C=C(Nc2ccc(F)cc2F)C1	6%	?	-20%	-1%	3%[38.3 µM]
CC(Oc1ccccc1)C(=O)Nc1ccc(C(=O)OCc2cc(=O)n3ccsc3n2)cc1 (stereo not drawn)	-8%[46 µM]	.	.	.	.
Cc1nn(-c2ccc(Cl)nn2)c(=O)c2ccccc12	-15%[46 µM]	-3%	.	-3%	0%
CCn1cc(NC(=O)CCl)c(C)n1	?	4.5µM*	.	-1%	2%
Nc1nc(Nc2ccc(Cl)cc2)nc2ccccc12	-3%	?	?	14µM*	43%[38.3 µM]
CC1(C)CC(=O)C=C(NCc2ccccc2)C1	14%	11%	-13%	2%	1%[38.3 µM]
